High-throughput results: PubChem BioAssay, several laboratories
A selection: hits, their analogues and other compounds. The true share with any hit is near 4.6%.
SKKanGAS inh = S. pyogenes SKKanGAS growth inhibitors in kanamycin, primary screen, streptokinase expression inhibitor project, SKKanGAS strain, BacTiter-Glo luminescence; 300,000 tested, 1.3% active; AID 1662, 2009; 6 h; inhibition, % at 7.5 µM;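 active = mean replicate score, as percent of positive control median, at least 50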;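 note: strain carries kanamycin resistance gene driven by streptokinase promoter and grows in 40 µg/ml kanamycin; loss of luminescence reflects streptokinase promoter inhibition or plain growth inhibition; 0% = median of DMSO wells and 100% = positive control at its reference dose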
tim10-1 inh = growth inhibitors of tim10-1 mutant yeast, primary screen, luminescence, uHTS | 330,000 tested, 2.2% active | inhibition, % at 20 µM | AID 463190, 2010 | S. cerevisiae tim10-1 ts strain growth, BacTiter-Glo, 24 h;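 active = inhibition of at least 40%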;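 note: mutant grown at 25 °C; 0% = DMSO wells with yeast and 100% = wells holding no yeast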
tim23-1 inh = growth inhibitors of tim23-1 mutant yeast, primary screen, luminescence, uHTS; S. cerevisiae tim23-1 growth, BacTiter-Glo luminescence, 24 h; inhibition, % at 20 µM; 330,000 tested, 1.3% active; AID 463212, 2010;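 active = growth inhibition of the mutant yeast at or above 50%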;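 note: temperature-sensitive mutant grown at 25 °C; plate controls were DMSO-treated mutant yeast for no effect and medium wells lacking yeast for full effect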
PfHsp90 yeast 2 = growth inhibition of PfHsp90-expressing yeast, primary screen, antimalarial PfHsp90 inhibitor project, S. cerevisiae, BacTiter-Glo luminescence, single point, set 2; BacTiter-Glo ATP, 48 h; yeast lacking PDR1 and PDR3 efflux regulators; inhibition, % at 9.4 µM; 310,000 tested, 0.32% active;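 active = every replicate shows inhibition above about 80%, whatever the replicate mean, limit read from the data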;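 note: 0% = DMSO neutral controls and 100% = 20 µM radicicol positive controls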
TIM10 inh = growth inhibitors of isogenic TIM10 control yeast, primary screen, counter-screen for tim10-1 yeast inhibitor project, luminescence, uHTS; 330,000 tested, 1.4% active; inhibition, % at 10 µM; AID 463195, 2010; S. cerevisiae TIM10 strain growth, BacTiter-Glo luminescence, 24 h;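 active = inhibition of 40% or more at the single tested concentration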;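 note: wild-type TIM10 isogenic control strain grown at permissive 25 °C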
NALP3 yeast inh = NALP3 inflammasome inhibitors in reconstituted yeast, primary screen, luminescence, uHTS; Yeast reconstituted NLRP3/ASC/caspase-1, beta-gal luminescence, 24 h; inhibition, % at 10 µM; 330,000 tested, 0.39% active; AID 2825, 2010;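 active = inhibition of 50% or more; inactive = inhibition below 50%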;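 note: plate controls were induced DMSO wells for no effect and uninduced yeast grown without galactose for full effect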
tim10-1 confirm = growth inhibitors of tim10-1 mutant yeast, confirmation, single concentration, luminescence, S. cerevisiae; S. cerevisiae tim10-1 ts strain growth, BacTiter-Glo, 24 h; inhibition, % at 20 µM; 7,400 tested, 56% active; shares compounds with tim10-1 inh;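 active = inhibition of yeast growth at or above a set limit in either of two repeat tests at 20 µM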;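 note: tim10-1 mutant grown at permissive 25 °C to find synthetic lethal compounds; 0% = DMSO yeast wells and 100% = medium wells without yeast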
Active calls of the source: *; x = no result shown.

SMILES	SKKanGAS inh	tim10-1 inh	tim23-1 inh	PfHsp90 yeast 2	TIM10 inh	NALP3 yeast inh	tim10-1 confirm
CCCn1nc(NC(=O)c2cccs2)c2cc3cc(C)ccc3nc21	35	41*	43	-15	15	25	31*
O=C(CCN1C(=O)/C(=C\c2cccs2)SC1=S)NC1=NCCS1	2	8	7	-19	-5	-6	x
CC1=C(C(=O)OCC2CCCO2)C(c2ccc(C)cc2)C2=C(CC(C)(C)CC2=O)N1 (configuration not stated)	0	20	4	14	12	3	x
CSc1nsc(/C=C/Nc2ccc(F)cc2F)c1C#N	x	46*	32	-1	28	-9	41*
CCN(Cc1ccc(Cl)s1)C(=O)c1cccc(OCc2c(C)noc2C)c1	x	-3	17	28	1	16	x
COc1ccc(C2CC(=O)c3cnc(Nc4cc(C)cc(C)c4)nc3C2)cc1 (configuration not stated)	2	46*	30	x	36	13	27
CC(=O)c1ccc(NC(=O)CSc2nnc(NC(=O)C3CC3)s2)cc1	32	9	13	-30	11	3	x
O=C(c1cc(-c2ccco2)nn1-c1cccc(Cl)c1)N1CCCCC1	6	46*	41	-9	16	22	27
CC(=O)Nc1cccc(Oc2ncnc3scc(-c4ccc(C)cc4)c23)c1	-4	42*	9	-24	20	-1	29*
COc1cccc(CNC(=S)Nc2cc(OC)ccc2OC)c1	-2	45*	14	-5	11	-34	25
CCCCc1ccc(NC(=S)N2CCN(C(=O)c3ccco3)CC2)cc1	-3	43*	36	16	25	17	24
Oc1ccccc1C(=S)N1CCN(C(=S)c2ccccc2O)CC1	0	23	2	17	-21	7	x
CCCC(=O)Nc1ccc(NC(=O)C23CC4CC(CC(C4)C2)C3)cn1	-1	44*	40	-2	30	16	33*
CCCN(CCC)C(=O)CC(c1ccccc1)c1cc(C)ccc1O (configuration not stated)	4	46*	33	-11	22	5	34*
Fc1ccc(F)c(C2=NNC(=Nc3ccccc3F)SC2)c1	1	27	18	-7	12	19	x
CC1CCc2nc(/C(C#N)=C/c3cccnc3)sc2C1 (configuration not stated)	7	42*	12	-26	27	24	30
COc1ccc(C)cc1S(=O)(=O)NNc1nc(C)cc(C)n1	x	11	9	-19	13	-33	x
N/C(=N\OC(=O)c1cc(Cl)ccc1Cl)c1cccnc1	6	41*	-5	-27	21	-22	25
O=C(/C=C/c1ccc(O)c([N+](=O)[O-])c1)c1ccc2ccccc2c1	9	12	11	-19	0	13	x
COc1ccc(Cn2c(SCc3cc(C)ccc3C)nc3cc(OC)c(OC)cc3c2=N)cc1	109*	59*	3	x	-39	29	34*
COc1ccc(CCNc2cc(C)nc3c(-c4ccccc4)c(C)nn23)cc1OC	2	43*	25	19	18	18	20
S=C(NCCc1ccc(Cl)cc1)NC1CCCC1	-2	43*	21	-5	9	36	13
CC(O)CNc1nc(Cl)c(C#N)s1 (configuration not stated)	4	9	-13	-1	5	-19	x
Fc1ccc(NC(=S)N2CCN(c3ccccn3)CC2)cc1Cl	-2	-2	0	-3	2	26	x
CCc1ccc(N2C(=O)CC(N3CCC(C(=O)OC)CC3)C2=O)cc1 (configuration not stated)	-1	43*	22	-17	11	15	42*
SMILES	SKKanGAS inh	tim10-1 inh	tim23-1 inh	PfHsp90 yeast 2	TIM10 inh	NALP3 yeast inh	tim10-1 confirm
Cc1ccc(CS(=O)(=O)c2ccc(C(=O)N3CCN(c4ccccn4)CC3)cc2[N+](=O)[O-])cc1	6	47*	33	x	15	22	24
Cc1cccc2[nH]c3c(N4CCC5(CC4)OCCO5)ncnc3c12	4	51*	33	x	22	2	32*
COc1ccc(OCc2cc(=O)c3ccc4c(c3o2)C=CC(C)(C)O4)cc1OC	x	2	35	-19	15	21	x
O=c1c(Cc2c(F)cccc2Cl)c(O)ccn1C1CC1	-8	2	13	-4	5	-6	x
N#Cc1ccc(OCC(=O)OCC(=O)NC2CC2)cc1	x	-2	-3	10	-2	17	x
O=C(c1cn(-c2ccccc2)nc1-c1cccc([N+](=O)[O-])c1)N1CCCCC1	-14	48*	35	20	24	4	34*
COc1cc(OC)c(C(=O)O/N=C(\N)c2ccc(C)cc2)cc1OC	-1	46*	36	-14	33	16	49*
COC(=O)C[C@H]1c2ccccc2S(=O)(=O)N1c1cccc(OC)c1	4	-9	9	-7	-8	-1	x
COC(=O)C/C(O)=C(/N=Nc1cccc(C(F)(F)F)c1)C(=O)OC	4	13	23	-8	10	18	x
CCOC(=O)N1CCC(NC(=O)c2ccc3c(Cl)c4c(nc3c2)CCCC4)CC1	x	41*	42	-31	21	24	17
O=C(Nc1ccc(Cl)cn1)C1C(c2ccccc2)C1(Cl)Cl (configuration not stated)	11	46*	47	-1	9	17	34*
CC(C)(C)c1ccc(/C=C/C(=O)N2CCN(c3ncccn3)CC2)cc1	9	43*	34	-18	29	22	35*
Cc1ccc(-c2nnc(CCC(=O)NCC3C4CC5CC(C4)CC3C5)o2)s1 (configuration not stated)	0	5	24	-43	9	23	x
CCOc1ccc(-n2cc(-c3ccccc3)c3c(N4CCOCC4)ncnc32)cc1	28	35	20	-1	4	-2	x
CCc1nc(N2CCCCC2)c2oc3ccccc3c2n1	8	41*	49	-7	13	8	8
